Here are results for 27 compounds from PubChem BioAssay AID602281 (The Scripps Research Institute Molecular Screening Center, 2012).

Each structure is given as a SMILES string. Among all 360,000 compounds or so, about 2,900 (0.81%) were called active. The list comes from a sample in which actives are over-represented; it also holds similar structures and randomly drawn compounds. A number with no mark means an inactive call.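 How the source made its calls: active means inhibition above the mean inhibition across every tested compound plus 3 SD (cut at about 22% in these data); inactive means the rest.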

For the experiment, the target named is Perilipin-5 (Homo sapiens) + 1-acylglycerol-3-phosphate O-acyltransferase ABHD5 (Homo sapiens) (UniProt Q00G26+Q8WTS1). Kind of experiment: ABHD5-PLIN5 interaction inhibitors, primary screen, cell lysate, split luciferase complementation, luminescence (AID 602281).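 Further: 0% = DMSO only wells and the 100% control is not disclosed.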 The settings on record: Split G. princeps luciferase complementation, 4 h, at 4 µM, stronger effect = higher value.
Perilipin-5 (Homo sapiens) + 1-acylglycerol-3-phosphate O-acyltransferase ABHD5 (Homo sapiens), sequence (Q00G26 whole entry, looked up): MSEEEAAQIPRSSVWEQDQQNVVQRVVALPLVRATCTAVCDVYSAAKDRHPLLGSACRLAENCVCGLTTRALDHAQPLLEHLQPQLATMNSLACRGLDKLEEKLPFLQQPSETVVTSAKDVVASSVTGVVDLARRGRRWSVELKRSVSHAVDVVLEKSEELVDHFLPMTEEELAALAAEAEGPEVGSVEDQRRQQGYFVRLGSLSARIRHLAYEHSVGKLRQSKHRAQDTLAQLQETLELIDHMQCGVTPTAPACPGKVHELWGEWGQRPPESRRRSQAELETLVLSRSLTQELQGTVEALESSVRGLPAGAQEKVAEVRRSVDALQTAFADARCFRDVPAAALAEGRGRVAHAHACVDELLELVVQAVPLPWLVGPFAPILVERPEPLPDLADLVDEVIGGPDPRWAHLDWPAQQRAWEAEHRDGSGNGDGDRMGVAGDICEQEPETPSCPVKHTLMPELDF
Perilipin-5 (Homo sapiens) + 1-acylglycerol-3-phosphate O-acyltransferase ABHD5 (Homo sapiens), sequence (Q8WTS1 whole entry, looked up): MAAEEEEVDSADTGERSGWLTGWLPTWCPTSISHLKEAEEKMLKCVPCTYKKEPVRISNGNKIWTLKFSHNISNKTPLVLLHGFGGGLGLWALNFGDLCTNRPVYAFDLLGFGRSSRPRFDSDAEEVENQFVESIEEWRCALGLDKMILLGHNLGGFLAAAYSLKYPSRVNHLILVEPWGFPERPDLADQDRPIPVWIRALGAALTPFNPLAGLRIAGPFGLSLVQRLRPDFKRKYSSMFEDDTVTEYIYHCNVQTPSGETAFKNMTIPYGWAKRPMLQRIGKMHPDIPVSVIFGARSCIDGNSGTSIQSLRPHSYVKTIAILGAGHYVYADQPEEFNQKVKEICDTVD
As usually defined, the inhibition is the relative decrease from the control value, in per cent. As for `CCCCN(CC)CCCNC(=O)c1ccc(CSc2nc3ccncc3[nH]2)cc1`, the inhibition is -1.26%.

Consider `CC(=O)NC1=NN(C(C)=O)C(C)(CCS(=O)(=O)c2ccc(Cl)c(Cl)c2)S1` (configuration not stated), for which the inhibition was 2.36%.

On to `Cc1ccn(C(CC(=O)c2ccc(Br)cc2)C(=O)O)n1` (configuration not stated), for which the inhibition was 33.3% (active).

On to `O=C(CSc1nnc(CNC(=O)c2ccc(F)cc2)o1)Nc1ccc2c(c1)OCO2`, for which the inhibition was -2.58%.

On to `COc1ccccc1-c1sc2ccccc2c1-c1ccc(Br)nc1`, for which the inhibition was -7.49%.

`Cc1ccccc1CN1C[C@@H]2C[C@@H](c3ccc4nsnc4c3)N3CCC[C@@]23C1=O`: the inhibition is 0.89%.

With `COc1ccccc1C(=O)C(O)c1ccccc1OC` (configuration not stated), the inhibition was 4.01%.

Take `CCn1c(CNC(=O)c2ccc(OC)c(OC)c2)nnc1SCC(=O)Nc1ccccc1`: the inhibition was -3.29%.

As for `CCc1ccccc1S(=O)(=O)Cc1ccc(C(=O)NCCc2ccccc2)o1`, the inhibition was 0.54%.

Turning to `O=C(NCc1ccccn1)c1c(O)c2c([nH]c1=O)CCCC2`, the inhibition was 3.03%.

For `CSCCC(C(=O)NC(C)(C)C)n1c(-c2ccccc2)nc2ccccc21` (configuration not stated), the inhibition was -13.8%.

Take `CCC1(c2ccccc2)NC(=O)N(CC(=O)c2ccc3c(c2)OCO3)C1=O` (configuration not stated): the inhibition is 6.66%.

For `COC(=O)/C=C\C(=O)Nc1cccc([N+](=O)[O-])c1`, the inhibition is 41% (active).

Regarding `O=C(/C=C(O)/C=C/c1ccc(O)cc1)/C=C/c1ccc(O)cc1`, the inhibition was 35.1% (active).

In the case of `Cc1cc2c(c(=O)n1Cc1ccco1)C(c1ccccc1)C(C#N)=C(N)O2` (configuration not stated), the inhibition was 36.4% (active).

For the compound `CCN(CC)CCN(C(=O)c1ccc2c(c1)CCCC2)c1nc2c(OC)cccc2s1`, the inhibition is 25% (active).

As for `NC(=O)c1ccccc1N=Cc1ccc2ccccc2c1`, the inhibition is 2.42%.

For `CCCCN(CCCC)CCNC(=O)CN1C(=O)COc2ccc(S(=O)(=O)N3CCOCC3)cc21`, the inhibition is -1.64%.

For the compound `C=C1C(=O)[C@]23C[C@H]1CCC2[C@@]1(C)C(C[C@@H]3O)[C@](C)(C(=O)O)CC[C@@H]1O` (some centres not stated), the inhibition was 36.1% (active).

Regarding `O=C(C(Cc1ccccc1)n1cccc1)N1CCN(C2CCCCC2)CC1` (configuration not stated), the inhibition is 5.03%.

For `O=C(Cc1ccccc1)N1CCN(S(=O)(=O)c2ccc([N+](=O)[O-])cc2)CC1`, the inhibition is 1.18%.

With `Cc1ccc2cc3cc(C(=O)N4CCCCCC4)oc3nc2c1`, the inhibition is 0.91%.

With `CC(=O)NC1CCN(CC(=O)Nc2nccs2)CC1`, the inhibition is 6.01%.

As to `Cn1c(CCC(=O)OCC(=O)NCc2ccccc2Cl)nc(=O)c2ccccc21`, the inhibition is 2.53%.

In the case of `Cc1ccc(CS(=O)(=O)c2ncc(Cl)c(C(=O)Nc3nnc(C)s3)n2)cc1`, the inhibition was 43.2% (active).

With `O=C(Nc1ccc(F)cc1)C(CCc1ccccc1)N1CCN(CC(=O)N2CCCC2)CC1` (configuration not stated), the inhibition was -3.25%.

Regarding `CCOc1ccc(NC(=O)CN(C)CC(=O)Nc2cccc(Cl)c2C)cc1OCC`, the inhibition was -2.27%.
